In PubChem BioAssay (Tox21):
Inconclusive results are not listed. The source made the active and inactive calls. Unless noted, calls come from the whole dose curve; as a rule, active = well fitted curve in the direction sought with a large enough effect in the repeat runs; inconclusive = weak or mixed curves; inactive = no such curve, though single readings can be large; an effect the other way counts as inactive or inconclusive.

Key:
[1] = qHTS assay to identify small molecule agonists of the estrogen receptor alpha (ER-alpha) signaling pathway in the presence of an antagonist - cell viability counter screen (AID 1259386);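 note: series mostly up to about 92 µM; cells exposed to compounds for 22 h at 37 °C before the viability read; nearly all actives have a fitted effect of over 30% in size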
Procedure, shortened: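 ICI-182,780 at 10.0nM final accompanies the compound titration (15 concentrations, 22hr, 37C) on VM7Luc4E2 cells. The CellTiter-Fluor fluorescence readout runs in the same wells as the luciferase assay.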

[2] = target: Progesterone receptor (Homo sapiens) (UniProt P06401); assay: qHTS assay to identify small molecule agonists of the progesterone receptor (PR) signaling pathway (AID 1346784; calls by dose curve; note: nearly all actives have a fitted effect of over 30% in size)
Sequence of Progesterone receptor (Homo sapiens) (P06401 whole entry, looked up): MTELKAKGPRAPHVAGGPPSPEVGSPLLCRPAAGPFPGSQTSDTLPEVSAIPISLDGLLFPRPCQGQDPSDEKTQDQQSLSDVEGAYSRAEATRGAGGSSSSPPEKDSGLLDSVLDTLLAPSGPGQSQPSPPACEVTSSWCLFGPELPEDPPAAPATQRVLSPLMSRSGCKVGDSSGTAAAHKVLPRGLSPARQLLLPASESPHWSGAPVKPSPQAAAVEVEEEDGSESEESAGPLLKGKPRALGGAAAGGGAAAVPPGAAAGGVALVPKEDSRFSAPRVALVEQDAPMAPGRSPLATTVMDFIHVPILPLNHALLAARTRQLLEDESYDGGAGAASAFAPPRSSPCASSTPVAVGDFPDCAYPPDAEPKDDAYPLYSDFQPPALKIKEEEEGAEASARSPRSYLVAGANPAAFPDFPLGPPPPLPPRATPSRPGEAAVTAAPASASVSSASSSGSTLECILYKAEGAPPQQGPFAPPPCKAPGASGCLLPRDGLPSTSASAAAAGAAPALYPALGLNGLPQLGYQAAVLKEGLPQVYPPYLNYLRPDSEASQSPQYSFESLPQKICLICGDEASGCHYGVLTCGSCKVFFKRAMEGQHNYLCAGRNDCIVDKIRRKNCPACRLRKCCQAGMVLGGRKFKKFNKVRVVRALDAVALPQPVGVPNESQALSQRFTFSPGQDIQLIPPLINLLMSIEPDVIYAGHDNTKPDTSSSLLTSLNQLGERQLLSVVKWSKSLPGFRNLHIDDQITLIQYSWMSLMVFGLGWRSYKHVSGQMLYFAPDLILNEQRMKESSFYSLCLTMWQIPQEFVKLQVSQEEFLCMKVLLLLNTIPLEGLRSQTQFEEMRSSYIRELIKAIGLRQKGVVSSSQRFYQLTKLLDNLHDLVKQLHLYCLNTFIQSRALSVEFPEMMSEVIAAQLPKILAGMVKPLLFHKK
Procedure, shortened: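 Beta-lactamase reporter read-out: after 16 hr compound treatment at 37C and a further 2 hr at room temperature with LiveBLAzer B/G FRET substrate, fluorescence was measured in PR-UAS-bla HEK 293T cells grown in 2% charcoal-stripped serum.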

[3] = target: Progesterone receptor (Homo sapiens) (UniProt P06401); assay: qHTS assay to identify small molecule antagonists of the progesterone receptor (PR) signaling pathway (AID 1346795; active = well fitted inhibition curve with a large enough effect in the signal ratio in the repeat runs, not every such curve was filed as active; the % refers to the signal ratio; note: potency is the fitted concentration of half-maximal effect)
Procedure, shortened: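 Read-out is fluorescence from the LiveBLAzer B/G FRET substrate, cleaved by a UAS-controlled beta-lactamase in PR-UAS-bla HEK293T cells after 16 hr exposure to compound plus 1 nM promegestone (final), followed by 2 hr at room temperature.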

[4] = qHTS assay to identify small molecule antagonists of the progesterone receptor (PR) signaling pathway - cell viability counter screen (AID 1346798);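 note: HEK293T PR-UAS-bla cells stimulated with the agonist R5020; series mostly up to about 92 µM; nearly all actives have a fitted effect of over 50% in size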
Procedure, shortened: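 HEK293T PR-UAS-bla, 2% charcoal-stripped FBS; 4 hr pre-plate; cpd + R5020, 16 h 37C; LiveBLAzer read first; then CellTiter-Glo 30 min RT, luminescence.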

[5] = qHTS assay to identify small molecule agonists of the progesterone receptor (PR) signaling pathway - cell viability counter screen (AID 1346799; calls by dose curve; note: nearly all actives have a fitted effect of over 45% in size)
Procedure, shortened: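 Luminescence from CellTiter-Glo, added after the beta-lactamase FRET read in the same wells, gave cytotoxicity in PR-UAS-bla HEK293T cells treated with compounds for 16 hr at 37C.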

[6] = qHTS assay to identify small molecule antagonists of the TGF-beta/Smad signaling pathway - cell viability counter screen (AID 1346824); note: nearly all actives have a fitted effect of over 50% in size
Procedure, shortened: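 SBE-bla HEK 293T cells were plated overnight at 37 C, then given compounds in DMSO plus TGF-beta1 (added as 0.25 ng/mL solution) for 5 hr. After the bla read, CellTiter-Glo was added to the same wells and luminescence read after 30 min at room temperature.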

[7] = qHTS assay to identify small molecule agonists of the TGF-beta/Smad signaling pathway - cell viability counter screen (AID 1346829); note: top concentration of the series differs between compounds; nearly all actives have a fitted effect of over 45% in size
Procedure, shortened: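 HEK 293T SBE-bla line, 5 hr compound exposure at 37 C, multiplexed CellTiter-Glo viability read by luminescence.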

[8] = qHTS assay to identify small molecule agonists of the TGF-beta/Smad signaling pathway (AID 1346859; active = well fitted activation curve with a large enough effect in the signal ratio in the repeat runs, not every such curve was filed as active; the % refers to the signal ratio; note: series mostly up to about 77 µM)
Procedure, shortened: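 SBE-bla HEK 293T, 4,000 cells/well, plated o/n; cpd in DMSO, 5 hr, 37 C/5% CO2; B/G FRET substrate 2 hr RT; ex 405, em 460/530 nm.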

[9] = target: Thyrotropin-releasing hormone receptor (Homo sapiens) (UniProt P34981); assay: qHTS assay to identify small molecule antagonists of the thyrotropin-releasing hormone receptor (TRHR) signaling pathway (AID 1346877; active = well fitted inhibition curve with a large enough effect in the repeat runs, not every such curve was filed as active; note: series mostly up to about 51 µM)
Sequence of Thyrotropin-releasing hormone receptor (Homo sapiens) (P34981 whole entry, looked up): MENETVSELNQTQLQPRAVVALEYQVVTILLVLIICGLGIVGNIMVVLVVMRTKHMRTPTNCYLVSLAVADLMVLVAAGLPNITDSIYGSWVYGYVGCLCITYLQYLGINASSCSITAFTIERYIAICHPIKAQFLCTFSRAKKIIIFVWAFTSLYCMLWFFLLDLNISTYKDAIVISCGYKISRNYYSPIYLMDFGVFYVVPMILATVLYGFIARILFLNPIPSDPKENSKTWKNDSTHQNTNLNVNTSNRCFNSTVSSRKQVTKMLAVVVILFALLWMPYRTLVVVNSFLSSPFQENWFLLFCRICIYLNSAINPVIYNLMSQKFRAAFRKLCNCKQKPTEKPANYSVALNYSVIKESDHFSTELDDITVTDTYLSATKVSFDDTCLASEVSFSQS
Procedure, shortened: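 Screening used HEK293 cells engineered with TRHR, with a brief 5 min room-temperature compound exposure preceding addition of TRH to 1 nM. The read-out was kinetic calcium-dye fluorescence, concentration-response from 15 doses in triplicate.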

[10] = target: Thyrotropin-releasing hormone receptor (Homo sapiens) (UniProt P34981); assay: qHTS assay to identify small molecule agonists of the thyrotropin-releasing hormone receptor (TRHR) signaling pathway (AID 1346891; calls by dose curve; note: series mostly up to about 58 µM)
Procedure, shortened: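 Intracellular calcium rise, read as fluorescence every second for 3 min, served as the agonist signal in dye-loaded HEK293 cells expressing TRHR; each compound ran at 15 concentrations in triplicate.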

[11] = Human pregnane X receptor (PXR) small molecule agonists, qHTS cell viability counter screen (AID 1346977); note: nearly all actives have a fitted effect of over 50% in size
Procedure, shortened: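 PXR-Luc HepG2, 2,000 cells/well, 5% charcoal-stripped FBS; 5hr settle; cpd 24hr, 37C/5% CO2; CellTiter-Fluor at 23hr, read 1hr later (fluorescence).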

[12] = Caspase-3/7 induction in HepG2 cells by small molecules, qHTS assay (AID 1346978); note: nearly all actives have a fitted effect of over 15% in size
Procedure, shortened: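 Wild-type HepG2 cells (2,000/well) were settled 5 h at 37 C, 5% CO2, then exposed to compounds in DMSO for 17 h. Caspase-3/7 activity was read by luminescence 30 min after adding Caspase-Glo 3/7 reagent at room temperature.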

[13] = Caspase-3/7 induction in CHO-K1 cells by small molecules, qHTS assay (AID 1346980); note: nearly all actives have a fitted effect of over 15% in size
Procedure, shortened: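 Wild-type cells were seeded at 1,500 per well and settled 5 hr at 37 C, 5% CO2, then exposed to DMSO-dissolved compounds for 17 hr. Caspase-Glo 3/7 reagent was added, and luminescence was read after 30min at room temperature.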

[14] = Caspase-3/7 induction in HepG2 cells by small molecules, qHTS cell viability counter screen (AID 1346981); note: series mostly up to about 92 µM; nearly all actives have a fitted effect of over 30% in size
Procedure, shortened: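 Multiplexed with the caspase-3/7 assay: HepG2 cells, 16 hr compound treatment, CellTiter-Fluor viability detection by fluorescence.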

[15] = target: Nuclear receptor subfamily 1 group I member 2 (Homo sapiens) (UniProt O75469); assay: Human pregnane X receptor (PXR) small molecule agonists, qHTS assay (AID 1346982); note: nearly all actives have a fitted effect of over 35% in size; note: potency is the fitted concentration of half-maximal effect
Sequence of Nuclear receptor subfamily 1 group I member 2 (Homo sapiens) (O75469 whole entry, looked up): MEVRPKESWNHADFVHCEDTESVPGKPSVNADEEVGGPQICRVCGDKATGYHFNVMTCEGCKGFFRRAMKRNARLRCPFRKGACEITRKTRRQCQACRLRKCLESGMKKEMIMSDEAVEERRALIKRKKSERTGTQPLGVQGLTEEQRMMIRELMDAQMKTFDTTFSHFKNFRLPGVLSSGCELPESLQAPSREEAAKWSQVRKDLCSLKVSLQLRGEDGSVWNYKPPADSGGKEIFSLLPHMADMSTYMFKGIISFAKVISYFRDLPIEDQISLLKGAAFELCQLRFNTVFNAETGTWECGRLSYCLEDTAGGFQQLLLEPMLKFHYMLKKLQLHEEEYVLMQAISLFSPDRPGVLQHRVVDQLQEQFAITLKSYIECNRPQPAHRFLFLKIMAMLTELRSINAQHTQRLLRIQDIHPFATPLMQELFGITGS
Procedure, shortened: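 We seeded PXR-Luc HepG2 cells in assay medium containing 5% charcoal-stripped FBS, added compounds 5 hr later, incubated 24 hr, and read luminescence with ONE-Glo reagent.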

[16] = target: Acetylcholinesterase (Homo sapiens) (UniProt P22303); assay: Acetylcholinesterase (AChE) small molecule antagonists: colormetric cell-based qHTS assay (AID 1347395; calls by dose curve; note: nearly all actives have a fitted effect of over 30% in size; note: potency is the fitted concentration of half-maximal effect)
Sequence of Acetylcholinesterase (Homo sapiens) (P22303 whole entry, looked up): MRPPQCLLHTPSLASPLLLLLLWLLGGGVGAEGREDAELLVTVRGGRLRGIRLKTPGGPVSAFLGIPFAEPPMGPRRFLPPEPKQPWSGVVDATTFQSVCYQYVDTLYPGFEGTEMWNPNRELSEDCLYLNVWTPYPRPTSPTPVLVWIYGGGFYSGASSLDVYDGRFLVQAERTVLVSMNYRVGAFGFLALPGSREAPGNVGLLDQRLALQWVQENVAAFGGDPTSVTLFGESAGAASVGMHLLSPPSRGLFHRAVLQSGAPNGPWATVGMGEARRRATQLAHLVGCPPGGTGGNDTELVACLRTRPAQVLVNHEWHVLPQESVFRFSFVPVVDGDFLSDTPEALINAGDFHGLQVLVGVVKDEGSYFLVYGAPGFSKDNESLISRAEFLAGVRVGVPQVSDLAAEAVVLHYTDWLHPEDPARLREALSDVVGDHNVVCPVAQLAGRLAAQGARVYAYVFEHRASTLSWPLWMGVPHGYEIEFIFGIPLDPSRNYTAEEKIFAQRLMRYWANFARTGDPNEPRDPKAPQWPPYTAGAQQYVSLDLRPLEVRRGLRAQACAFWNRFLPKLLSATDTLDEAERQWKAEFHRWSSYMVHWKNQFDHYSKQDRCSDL
Procedure, shortened: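 Colorimetric read-out: DTNB detects thiocholine released when cellular AChE in SH-SY5Y cells hydrolyses acetylthiocholine. Cells attached overnight, received compound for 30 min at 37 C, then substrate mix for 90 min at 37 C.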

[17] = Caspase-3/7 induction in CHO-K1 cells by small molecules, qHTS cell viability counter screen (AID 1346979); note: nearly all actives have a fitted effect of over 35% in size
Procedure, shortened: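 Cells (CHO-K1, wild type) are plated at 1,500 per well and incubated 5hr. Test compounds in DMSO are then pinned in, followed by 16hr at 37C and 5% CO2. Viability is read by CellTiter-Fluor fluorescence after 1hr.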

[18] = target: Nuclear receptor subfamily 1 group I member 2 (Rattus norvegicus) (UniProt Q9R1A7); assay: Rat pregnane X receptor (rPXR) activation by small molecules, qHTS assay (AID 1346983); settings: rPXR luciferase reporter cells, One-Glo luminescence, 24 h; hits give high values; note: nearly all actives have a fitted effect of over 20% in size
Sequence of Nuclear receptor subfamily 1 group I member 2 (Rattus norvegicus) (Q9R1A7 whole entry, looked up): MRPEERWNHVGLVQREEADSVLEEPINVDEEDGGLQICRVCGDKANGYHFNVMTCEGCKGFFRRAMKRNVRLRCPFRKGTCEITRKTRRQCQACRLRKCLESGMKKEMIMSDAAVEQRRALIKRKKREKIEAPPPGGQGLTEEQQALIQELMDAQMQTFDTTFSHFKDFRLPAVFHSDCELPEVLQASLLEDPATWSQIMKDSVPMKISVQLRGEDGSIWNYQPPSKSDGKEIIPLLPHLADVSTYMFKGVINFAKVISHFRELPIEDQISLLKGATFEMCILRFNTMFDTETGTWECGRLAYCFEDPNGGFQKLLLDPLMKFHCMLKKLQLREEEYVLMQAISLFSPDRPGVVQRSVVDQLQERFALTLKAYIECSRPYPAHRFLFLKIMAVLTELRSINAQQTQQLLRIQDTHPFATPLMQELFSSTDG
Procedure, shortened: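 Cell-based rPXR luciferase reporter assay, 2,000 cells per well, rested 5hr at 37 C before compound addition in DMSO, then 24 hr at 37 C. One-Glo reagent was added and luminescence read after 30 min at room temperature.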

[19] = target: Nuclear receptor subfamily 1 group I member 2 (Homo sapiens) (UniProt O75469); assay: CYP3A4 induction through human pregnane X receptor (PXR) by small molecules, qHTS assay (AID 1346984); note: nearly all actives have a fitted effect of over 40% in size
Procedure, shortened: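 qHTS, concentration-response format: HepG2 DPX-2 line, PXR/CYP3A4-luc. Exposure 24 h, 37C. Substrate Luciferin-IPA 3uM final, 3 h. Detection One-Glo, 30 min RT.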

[20] = target: Nuclear receptor subfamily 1 group I member 2 (Homo sapiens) (UniProt O75469); assay: Human pregnane X receptor (PXR) activation by small molecules, qHTS assay (AID 1346985); note: nearly all actives have a fitted effect of over 40% in size
Procedure, shortened: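 DPX-2 cells (HepG2 co-transfected with a PXR response element and a CYP3A4-promoter luciferase construct) were seeded at 2,000 per well, rested 5 hr at 37C, then exposed to DMSO-dissolved compounds for 24 hr. Activation was read as luciferase luminescence.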
% is set by controls: 0 for no effect and ±100 for the full control effect.

O=C(Cl)C(Cl)(Cl)Cl
active: Potency [15] 43.5 µM
inactive: Potency [1] | Potency [2] | Potency [3] | Potency [4] | Potency [5] | outcome [6] | Potency [7] | outcome [8] | Potency [9] | outcome [10] | Potency [11] | outcome [12] | outcome [13] | Potency [14] | Potency [16]

COc1cc(CCN)cc(OC)c1OC
inactive: Potency [1] | Potency [2] | Potency [3] | Potency [4] | Potency [5] | outcome [6] | Potency [7] | outcome [8] | Potency [11] | outcome [13] | Potency [14] | Potency [15] | Potency [16]

CCC1(CC)C(=O)C=CNC1=O
inactive: Potency [1] | Potency [2] | Potency [3] | Potency [4] | Potency [5] | outcome [6] | Potency [7] | outcome [8] | Potency [9] | outcome [10] | Potency [11] | Potency [17] | outcome [13] | Potency [14] | Potency [15] | Potency [16]

CCCCS(=O)(=O)Cl
inactive: Potency [1] | Potency [2] | Potency [3] | Potency [4] | Potency [5] | outcome [6] | Potency [7] | outcome [8] | Potency [9] | outcome [10] | outcome [12] | Potency [17] | outcome [13] | Potency [14] | Potency [15] | Potency [16]

CCOP(=O)(CN(CCO)CCO)OCC
inactive: Potency [1] | Potency [2] | Potency [3] | Potency [4] | Potency [5] | outcome [6] | Potency [7] | outcome [8] | Potency [11] | outcome [12] | Potency [17] | outcome [13] | Potency [14] | Potency [15] | Potency [16]

CCC(CC)(CNC(=O)CCCO)c1cccc(OC)c1
inactive: Potency [1] | Potency [2] | Potency [3] | Potency [4] | Potency [5] | outcome [6] | Potency [7] | outcome [8] | Potency [9] | outcome [10] | outcome [12] | outcome [13] | Potency [14] | Potency [15] | Potency [16]

COc1cccc([C@@]2(O)CCCC[C@@H]2CN(C)C)c1
inactive: Potency [1] | Potency [2] | Potency [3] | Potency [4] | Potency [5] | outcome [6] | Potency [7] | outcome [8] | Potency [17] | outcome [13] | Potency [14] | Potency [15] | max activation [18] -2.97% | Potency [19] | Potency [20] | Potency [16]

C[C@@H](N)[C@@H](O)c1ccccc1
inactive: Potency [1] | Potency [2] | Potency [3] | Potency [4] | outcome [6] | Potency [7] | outcome [8] | Potency [9] | outcome [10] | Potency [11] | outcome [12] | Potency [17] | outcome [13] | Potency [14] | Potency [15] | max activation [18] -1.4% | Potency [19] | Potency [20]

O=C(CCl)NCO
inactive: Potency [1] | Potency [2] | Potency [3] | Potency [4] | outcome [6] | Potency [7] | outcome [8] | Potency [9] | outcome [10] | Potency [11] | outcome [12] | Potency [17] | outcome [13] | Potency [14] | Potency [15] | Potency [16]

COP(=O)(OC)O/C(C)=C/C(=O)N(C)C
active: Potency [16] 40.2 µM
inactive: Potency [1] | Potency [2] | Potency [3] | Potency [4] | outcome [6] | Potency [7] | Potency [9] | outcome [10] | Potency [11] | Potency [17] | outcome [13] | Potency [14] | Potency [15]

CC(C)(C1CCC(O)CC1)C1CCC(O)CC1 (configuration not stated)
inactive: Potency [1] | Potency [2] | Potency [5] | outcome [6] | Potency [7] | outcome [8] | Potency [11] | outcome [12] | Potency [17] | outcome [13] | Potency [14] | Potency [16]
active: Potency [3] 27.3 µM

COc1ccc2c(C(=O)c3ccc(Cl)cc3)c(C)n(CC(=O)O)c2c1
inactive: Potency [1] | Potency [2] | Potency [3] | Potency [4] | Potency [5] | outcome [6] | Potency [7] | Potency [9] | outcome [10] | Potency [11] | outcome [12] | outcome [13] | Potency [14] | Potency [15]

CCN(CCO)CCO
inactive: Potency [1] | Potency [2] | Potency [3] | Potency [4] | Potency [5] | outcome [6] | Potency [7] | Potency [9] | outcome [10] | Potency [11] | Potency [17] | outcome [13] | Potency [14] | Potency [16]

CCCCCCCCBr
inactive: Potency [1] | Potency [2] | Potency [3] | Potency [4] | Potency [5] | outcome [6] | Potency [7] | Potency [9] | outcome [10] | Potency [11] | outcome [12] | Potency [17] | outcome [13] | Potency [14] | Potency [15] | Potency [16]
